Experimental data taken from ChEMBL document CHEMBL4513216, “Probing the Open Global Health Chemical Diversity Library for Multistage-Active Starting Points for Next-Generation Antimalarials” (ACS Infect Dis, 2020).
In all, about 69,000 compounds went through this assay and about 8,600 (12%) showed an effect of 50% or more. Many of the other results were omitted from the sample, so strong results are more common in it than they were.

Each molecule was assayed on Plasmodium berghei (assay: Screen against P. berghei liver stage (PbLuc), transformed with Luciferase, at 10uM). Settings: tested at 10 uM.
Type: functional, HepG2

Structure (SMILES)	INHIBITION
O=C1NCC2=Nc3ccccc3NC(c3ccccc3)C12 (centres undefined)	7.92%
CC(=O)Nc1ccc(C(=O)N2CCSCC2c2ccc(C)o2)cc1 (centres undefined)	-14.3%
Cc1nc2sccn2c1C(=O)N1CCn2nc(C(=O)NC3CC3)cc2C1	25.5%
Cc1ccccc1C(NC(=O)NCC1(O)CCC1)C1CC1 (centres undefined)	-15.9%
CC(C)c1nc(C2CCCN2C(=O)c2nccnc2N)no1 (centres undefined)	61.1%
Cc1cccc(OC2(C(=O)O)CCN(C(=O)CCc3ccco3)CC2)c1	16.6%
O=C(NCc1ccccc1)c1nc2c(o1)CN(C(=O)c1cccnc1)C2	53.2%
CN1CC(C(=O)NCc2ccnc(-n3cccn3)c2)CC1=O (centres undefined)	-0.7%
COc1ccc(C(=O)NS(=O)(=O)c2cc(Cl)sc2Cl)cc1OC(F)F	27.7%
COc1ccc(C(C)NS(=O)(=O)c2ccc3c(c2)CCC(=O)N3)cc1F (centres undefined)	20.2%
Cc1ccc(=O)n(CC2(O)CCN(Cc3cccs3)CC2)n1	-20.2%
CNC(=O)c1cccc(CCNc2ccc(C#N)cn2)c1	-11%
O=C1CSCN1CC(=O)N1CCCC1c1nc2ccccc2s1 (centres undefined)	32.3%
Cc1ccc(-c2nc(CN3CCn4c(C)nnc4C3)cs2)o1	-31.8%
COCCC(=O)N1CCC2(COCc3c(C)nc(NCC4CC4)nc32)C1 (centres undefined)	33%
CC(C)CN1CCC2(C=C(C(=O)N(C)C)c3ccccc32)CC1	30.3%
CN(C)CC(=O)NC1CC(C)(C)Cc2nc(C(C)(C)C)ncc21 (centres undefined)	43.6%
CSC1=Nc2c(cnn2-c2ccc(Cl)cc2)C2=NCCCN12	64.8%
C[C@]1(O)CCN(Cc2cccnc2)C[C@@H]1Oc1cccc(F)c1	44.1%
Cc1nc(-c2ccccc2)sc1CSC(C)C(N)=O (centres undefined)	-48.3%
CCn1cc(CN2CCCN(C(=O)c3ccccc3C)CC2)cn1	-57.4%
Cc1ccc(S(=O)(=O)c2ncccc2CN2CCCC2)cc1	42.4%
O=C(CS(=O)(=O)Cc1cc(Cl)c2c(c1)OCO2)N1CCCC1	21%
CCC(=O)N1CCCC(Cn2cc(-c3ccc(F)cc3)nn2)C1 (centres undefined)	-14.2%
Cc1cccc(C(=O)NCc2ccc(N3CCCCCC3)nc2)n1	87.3%
CC(C(=O)NCc1cn2cc(Br)ccc2n1)S(C)(=O)=O (centres undefined)	40.6%

Structure (SMILES)	INHIBITION
CNC(=O)c1cc2c(nc1N(C)C)CCN(c1ncc(C)cn1)CC2	57.5%
CCc1ccc(C(=O)N2CCCC3(CCCC(=O)N3C)C2)cc1 (centres undefined)	30.9%
CC(CN1CCOCC1)NC(=O)N(C)Cc1ccc(Cl)s1 (centres undefined)	-12.6%
CS(=O)(=O)NCC1CCCN(C(=O)Nc2ccccc2F)C1 (centres undefined)	4.1%
CCCS(=O)(=O)N1C[C@@H]2C[C@H](C(=O)N3CCN(C)CC3)[C@H](C1)O2	21.1%
Cc1cccc(N(CCC(N)=O)C(=O)c2cnccn2)c1	12.9%
O=C(c1ccco1)N1CC[C@@H]2CN(C3CCOCC3)CCO[C@@H]2C1	22.2%
CC(C)CS(=O)(=O)N1C[C@@H]2C[C@H](C(=O)NCc3ccccc3)[C@H](C1)O2	9.48%
CS(=O)(=O)N1CCC(c2cnc(-c3cn[nH]c3)cn2)CC1	28.9%
Cc1cc(CN2C[C@@H]3COC[C@@H](C(=O)N4CCCCO4)[C@@H]3C2)no1	34.6%
CC(C)c1ccc(S(=O)(=O)N2CCCC3(CCCN3S(C)(=O)=O)C2)cc1 (centres undefined)	-3.33%
Cc1cc(C)cc(CN2C[C@H]3COC[C@H](N4CCN(C)CC4)[C@H]3C2)c1	47.4%
CC(C)c1cc(NCC(C)N2CCCC2)n2nccc2n1 (centres undefined)	65.1%
CN(Cc1nnn(CC2CCC2)n1)C(=O)c1ccccc1	-19.1%
Cc1cc(C)nc(Nc2cccc(C3CCCN(C(C)C)C3)n2)n1 (centres undefined)	-21.4%
CC(=O)N1CC[C@@H]2CN(C(=O)c3ccco3)CCO[C@@H]2C1	48.3%
Cc1cnn(CC2CCCN2C(=O)Cc2c(C)noc2C)c1 (centres undefined)	29.4%
CN(C)CCN1C[C@@H]2CN(S(=O)(=O)c3ccccc3)C[C@@H]2C1=O	53.9%
Cn1cc(S(=O)(=O)N(Cc2ccc(F)cc2F)C2CC2)cc1C(N)=O	40.9%
Cc1ccc(-c2ccc(C(=O)NCCS(N)(=O)=O)c(F)c2)cc1	55.4%
O=C(C1CC1)N1CCN2C[C@H](c3ccccc3)[C@@H](CO)[C@H]2C1	51%
c1coc(-c2nc(CNCCn3cccn3)cs2)c1	21.5%
COc1cccc(CN2CCN(c3ccc4nncn4n3)C(C)C2)c1 (centres undefined)	83%
Cc1ccnc(CNC(=O)C2CC(=O)N(CCN(C)C)C2)c1 (centres undefined)	8.41%
Cc1cccc(CN2CCC3(CC2)CN(c2cnn(C)c2)C(=O)CO3)n1	68.3%
Cn1nccc1C(=O)NCCN1CCC(O)(c2ccc(F)cc2)CC1	14.65%

Structure (SMILES)	INHIBITION
CCn1nc2c(cc1=O)CN(CC(=O)N(C)c1nccs1)CC2	50.7%
Cc1ccccc1SCC(=O)NC1CCC(n2cnnc2)CC1 (centres undefined)	34.1%
O=C(N[C@H]1CN(Cc2ccsc2)[C@@H]2CCCO[C@H]12)C1CC1	48.2%
CN(C)CCN(C)C1CCN(C(C(=O)O)c2ccc(F)c(Cl)c2)CC1 (centres undefined)	34.9%
CC(C)c1nnc2n1CCN(C(=O)c1ccc3c(c1)CCC3)C2	-12.2%
COc1ccc(NC(C)C(=O)N2CCCC2)cn1 (centres undefined)	78.2%
Cc1ccc(CN2CC[C@H](c3nnc(-c4ccco4)o3)C2)cc1	-33%
Cc1cc(C)n(C2CN(c3ncnc4c3CCC4)C2)n1	0.868%
NC(=O)NCC(=O)N1CCC2(CC1)c1ccccc1CC2O (centres undefined)	28.3%
O=C1CC(c2ccccc2)c2snc(C(=O)O)c2N1 (centres undefined)	12.6%
Cc1ccncc1-n1cc(CCO)cn1	0.546%
O=C1CN(c2ccc(C(=O)N3CCc4ccccc43)cn2)CCN1	49%
CCOc1ccc(C(=O)CCC(=O)N(C)Cc2cnccn2)cc1C	40.6%
O=C(O)c1ccc(N2CCC(Oc3ccc(Cl)cc3)CC2)nc1	29.4%
CC(=O)N1CCOC(c2c(C(=O)O)sc3ccccc23)C1 (centres undefined)	-9.51%
OCC1(NCc2cnc(-c3cccs3)s2)CCOCC1	0.0944%
CCC[C@H]1CN(S(=O)(=O)c2cc(C)ccc2F)C[C@@H]1N	44.2%
N[C@@H](Cc1c[nH]cn1)C(=O)N1CCC(Oc2ccc(F)cc2)CC1	42.8%
Nc1nccnc1C(=O)NC1CCN(Cc2ccccc2)C1 (centres undefined)	-14.5%
CCOC(=O)c1c(NC(=O)CN2CCN(C(C)=O)CC2)sc(C)c1C	-13.5%
O=C(CCN1C[C@H]2CC[C@@H]1C2)N1CCN(c2cccc(Cl)c2)C(=O)C1	-6.94%
CCC(C)(COc1ncccc1Cl)NCC(=O)Nc1ccc(Br)cn1 (centres undefined)	36.5%
Cc1ccc(CN2CCN(c3nc4c(s3)c(C)nn4C)C(C)C2=O)cc1 (centres undefined)	78%
COCCN1C(=O)[C@@H]2CC[C@H]1CN(c1nccc(C3CCCC3)n1)C2	-47.9%
O=C(O)Cn1nc(-c2ccccc2F)ccc1=O	26.4%
CCN(Cc1noc(CC(C)C)n1)Cc1ccccc1C	42.4%

Structure (SMILES)	INHIBITION
COCCN1C[C@H]2[C@@H](C1)N(C(=O)CCc1ccccc1)CC[C@H]2OC	-14.1%
Cc1ccc(C(NCC(=O)N2CCNC(=O)C2)c2ccccc2)cc1 (centres undefined)	29.4%
CC(C)C(=O)N1Cc2ccccc2CC2(CCCCN2C)C1 (centres undefined)	53.2%
CCOc1ncccc1NC(=O)N1CCOCC1C (centres undefined)	52.2%
c1cnc(N2CCO[C@H]3[C@H](OCC4CC4)CC[C@@H]32)nc1	21.6%
CC(C)CCc1nc(CNCC2CN(C)CCO2)cs1 (centres undefined)	-21.9%
CCOc1ccc(CN2CCc3nc4ccsc4c(=O)n3CC2)cc1	28%
COCC1c2nnn(C)c2CCN1C(=O)COc1ccccc1C (centres undefined)	22.2%
CNS(=O)(=O)CC(=O)NCc1cc2c(s1)CCC(C)(C)C2	-19.3%
CC(C)n1cnnc1CN(C)C(=O)c1ccccc1N1CCOCC1	7.92%
CC(=O)c1ccc(N2CCCC(CO)(Cc3ccccc3C)C2)nc1 (centres undefined)	75.6%
COCC(=O)N1CCCC1c1ccc(C(=O)NCc2ccccc2Cl)s1 (centres undefined)	-9.66%
Cc1noc(C)c1C(=O)N1CC[C@]2(C[C@@H](OCc3cccnc3)CO2)C1	10.1%
Cc1c(C2CCCN(C(=O)OC(C)(C)C)C2)n2c(nc1=O)CCC2 (centres undefined)	13.5%
CC(=O)N1CCCC(C(=O)c2cnn(-c3ccc(F)cc3)c2N)C1 (centres undefined)	24.425%
Cc1cnn(CCNCC(O)COc2c(Cl)cccc2Cl)c1 (centres undefined)	-32%
Cc1noc(C)c1-c1nc(NCCN(C)C)ncc1-c1cnccn1	-56.2%
CN(C)C(=O)CO[C@H]1CN(Cc2ccoc2)[C@@H]2COC[C@H]12	39.5%
Cc1nn(C)cc1CN1CCCC(n2c(=O)oc3ccc(Cl)cc32)C1 (centres undefined)	36%
Cc1ccc(C(=O)NS(=O)(=O)Cc2ccc(F)cc2)cc1S(C)(=O)=O	41.6%
O=C(O)c1ccccc1-c1ccc(Cn2c(=O)cc[nH]c2=O)cc1	2.55%
Cc1ccc(NC(=O)c2nc3c(s2)CCCN3C(C)C)cn1	63.5%
CN1CCN(c2ncnc3c2CCN(S(=O)(=O)C2CC2)CC3)CC1	29.4%
CCn1cc(C(=O)NCCc2nc(-c3ccc(C)cc3)n[nH]2)c(C)n1	12.8%
N#Cc1ccc(S(=O)(=O)NC(=O)c2csc(-c3ccco3)n2)cc1	54.3%
CCn1ncc2c1C(COCC1CC1)CN(c1ccncn1)C2 (centres undefined)	-15.1%
